The values that follow come from PubChem BioAssay (Tox21).

A short description of assay [1]: qHTS assay to identify small molecule agonists of H2AX (AID 1224845; active = well fitted activation curve with a large enough effect in the signal ratio in the repeat runs, not every such curve was filed as active; the % refers to the signal ratio; note: potency is the fitted concentration of half-maximal effect). In short, it runs like this: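 Wild-type CHO-K1 cells plated overnight, then exposed 3 hr at 37C to compounds at 15 concentrations (0.76% DMSO). Lysed, then HTRF anti-pH2AX(S139)-cryptate/anti-H2AX-d2 detection after 24 hr at room temperature; emissions 665 and 620 nm.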
A general note: Quantitative high-throughput screening tests each substance at several concentrations.

The nature of assay [2]: qHTS assay to identify small molecule agonists of H2AX - cell viability counter screen (AID 1224847; calls by dose curve; note: nearly all actives have a fitted effect of over 30% in size; note: potency is the fitted concentration of half-maximal effect). In outline: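 Cells plated first: CHO-K1, 1000 per well in 10% FBS medium, incubated overnight at 37C. Then 15-point compound titration added (final DMSO 0.76%) for 3 hr. Finally CellTiter-Glo added and luminescence read.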
The nature of assay [3]: qHTS assay to identify small molecule agonists of the estrogen related receptor (ERR) signaling pathway from Tox21 library (AID 1224849; calls by dose curve; note: nearly all actives have a fitted effect of over 15% in size). The settings on record: ERR reporter cell line, ONE-Glo luciferase, 18 h; at 92.4 µM (top of the series) unless noted. In short, it runs like this: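 Luciferase activity in ERR pathway reporter cells served as the agonist readout; exposure lasted 18 h at 37 C, with ONE-Glo detection after 30 min at room temperature.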

A short description of assay [4]: qHTS RealTime-Glo MT Cell Viability Assay in HepG2 cells - 24 hour (AID 1224867). Note: nearly all actives have a fitted effect of over 50% in size. Note: potency is the fitted concentration of half-maximal effect. In short, it runs like this:
(§1)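 Compound treatment began 5 h after plating HepG2 cells (600/well) with NanoLuc luciferase and prosubstrate. Plates stayed at 37 C for 40 h; luminescence was captured at six time points, 0 h through 40 h.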

Assay [5] can be described thus: qHTS RealTime-Glo MT Cell Viability Assay in HEK293 cells - 32 hour (AID 1224868). Note: nearly all actives have a fitted effect of over 50% in size. Note: potency is the fitted concentration of half-maximal effect. In short, it runs like this: (§2)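 Quantitative high-throughput screen of the Tox21 10K library in HEK293: cells and RealTime-Glo reagents plated together, compound added at 5 h, luminescence monitored through 40 h at 37 C.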
The nature of assay [6]: A CellTox Green Cytotoxicity Assay to monitor cytotoxicity in HEK293 cells - 0 hour (AID 1224869). Note: nearly all actives have a fitted effect of over 50% in size. In short, it runs like this:
(§3)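 Real-time, in one plate: 600 HEK293 cells/well with dead-cell DNA dye, pinned compound after 5 h, 37 C incubation over 40 h; viable cells give no appreciable fluorescence.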

Assay [7] is described as follows: qHTS RealTime-Glo MT Cell Viability Assay in HepG2 cells - 40 hour (AID 1224870). Note: nearly all actives have a fitted effect of over 50% in size. In outline: (§4)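 HepG2 cells mixed with RealTime-Glo MT reagents (NanoLuc plus cell-permeant prosubstrate) were seeded at 600 cells/well, incubated 5 h at 37 C/5% CO2, then pinned with compounds in DMSO; nonlytic luminescence tracked viability during 40 h treatment.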
Assay [8] in a line: A CellTox Green Cytotoxicity Assay to monitor cytotoxicity in HEK293 cells - 40 hour (AID 1224871). Note: nearly all actives have a fitted effect of over 45% in size. Note: potency is the fitted concentration of half-maximal effect. In short, it runs like this: as §3
Assay [9] in a line: qHTS RealTime-Glo MT Cell Viability Assay in HEK293 cells - 40 hour (AID 1224874). Note: nearly all actives have a fitted effect of over 50% in size. Note: potency is the fitted concentration of half-maximal effect. Conditions: RealTime-Glo luminescence; max response: stronger effect = lower value. In short, it runs like this: (§5)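 Kinetic, non-lysing viability readout. Seed HEK293 (600/well) with reagent, incubate 5 h at 37 C/5% CO2, pin 23 nL compound in DMSO, incubate at 37 C, read luminescence at 0, 8, 16, 24, 32, 40 h.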

The nature of assay [10]: A CellTox Green Cytotoxicity Assay to monitor cytotoxicity in HEK293 cells - 24 hour (AID 1224875). Note: nearly all actives have a fitted effect of over 45% in size. Note: potency is the fitted concentration of half-maximal effect. In outline: as §3
Assay [11] is described as follows: A CellTox Green Cytotoxicity Assay to monitor cytotoxicity in HepG2 cells - 16 hour (AID 1224876). Note: nearly all actives have a fitted effect of over 45% in size. In short, it runs like this:
(§6)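 Cytotoxicity was tracked as dead-cell DNA fluorescence in HepG2 cells treated with test compounds at 37 C; each time-point value comes from one kinetic series spanning 0, 8, 16, 24, 32 and 40 h.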

Assay [12] can be described thus: qHTS RealTime-Glo MT Cell Viability Assay in HepG2 cells - 32 hour (AID 1224877). Note: nearly all actives have a fitted effect of over 55% in size. Note: potency is the fitted concentration of half-maximal effect. In outline:
as §1

Assay [13] in a line: A CellTox Green Cytotoxicity Assay to monitor cytotoxicity in HepG2 cells - 24 hour (AID 1224878). Note: nearly all actives have a fitted effect of over 45% in size. Note: potency is the fitted concentration of half-maximal effect. In outline:
as §6

Assay [14] can be described thus: A CellTox Green Cytotoxicity Assay to monitor cytotoxicity in HepG2 cells - 40 hour (AID 1224879). Note: nearly all actives have a fitted effect of over 40% in size. Note: potency is the fitted concentration of half-maximal effect. In short, it runs like this: as §6
Assay [15] can be described thus: qHTS RealTime-Glo MT Cell Viability Assay in HEK293 cells - 0 hour (AID 1224880). In outline: as §5
Assay [16] is described as follows: qHTS assay to identify small molecule agonists of the hypoxia (HIF-1) signaling pathway (AID 1224846; active = well fitted activation curve with a large enough effect in the signal ratio in the repeat runs, not every such curve was filed as active; the % refers to the signal ratio). In outline: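 ME-180 HRE-bla reporter cells; compounds in DMSO, 17 h at 37C; read-out beta-lactamase via CCF4-AM FRET.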
Assay [17] is described as follows: qHTS RealTime-Glo MT Cell Viability Assay in HepG2 cells - 8 hour (AID 1224873). Note: nearly all actives have a fitted effect of over 55% in size. Note: potency is the fitted concentration of half-maximal effect. In short, it runs like this:
as §4

The nature of assay [18]: qHTS RealTime-Glo MT Cell Viability Assay in HEK293 cells - 16 hour (AID 1224872). Note: nearly all actives have a fitted effect of over 50% in size. Note: potency is the fitted concentration of half-maximal effect. In outline: as §2
The nature of assay [19]: qHTS assay to identify small molecule antagonists of the estrogen related receptor (ERR) signaling pathway from Tox21 library (AID 1224848). Note: nearly all actives have a fitted effect of over 50% in size. In short, it runs like this: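 First, 2,000 ERR cells per well were plated and held 6 h at 37 C/5% CO2. Next, compounds in DMSO were pinned in and left 18 h at 37 C. Finally, ONE-Glo was added and luminescence read after 30 min at room temperature.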

“And” between values parts separate entries of the source, which are not always exact repeats. Equal entries are not always repeated. Inconclusive results are not listed. Where a structure was tested more than once in an assay, its records may differ in their call. The source made the active and inactive calls. Unless noted, calls come from the whole dose curve; as a rule, active = well fitted curve in the direction sought with a large enough effect in the repeat runs; inconclusive = weak or mixed curves; inactive = no such curve, though single readings can be large; an effect the other way counts as inactive or inconclusive.
% is set by controls: 0 for no effect and ±100 for the full control effect.

With `CC1(C)C(C=C(Cl)Cl)C1C(=O)OC(C#N)c1ccc(F)c(Oc2ccccc2)c1` (configuration not stated), the Potency entry in assay [1], in assay [2], in assay [4], in assay [5], in [6] and in assay [7] was “inactive” each time. Further, the Potency result in assay [8], in assay [10], in assay [11], in assay [12], in [13] and in assay [14] was “inactive” throughout. Also, in assay [15], the Potency entry was “inactive”. In addition, the activity change, positive = activation in assay [3] was -26.4% (inactive). Further, the max response in assay [9] is -18.6% (inactive).

As for `CC(C)c1c(CN(C)C(C)Cc2ccccc2)n(C)n(-c2ccccc2)c1=O` (configuration not stated), the Potency entry in [1], in assay [16], in [2], in assay [4], in [6] and in assay [7] was “inactive” in each case. Also, the Potency result in assay [8], in assay [17], in [10], in assay [11], in assay [12] and in assay [13] was “inactive” throughout. Also, the Potency result in assay [14] and in [15] was “inactive” in each case.

Consider `Oc1ccc2[nH]cc(CCCCN3CC=C(c4ccccc4)CC3)c2c1`, for which the Potency result in [16], in assay [4], in [6], in assay [7], in assay [17] and in [10] was “inactive” each time. The Potency entry in [11], in assay [12] and in assay [15] was “inactive” in each case. Further, the activity change, positive = activation in [3] was -32.1% [at 42.5 µM] (inactive). In addition, the Potency is 23.9 µM (active) in assay [5], 9.52 µM (active) in assay [18], 19 µM (active) in [13] and 23.9 µM (active) in [14].

Consider `BrCCCBr`, for which the Potency entry in assay [1], in assay [2], in assay [4], in assay [5], in [6] and in [7] was “inactive” throughout. Further, the Potency entry in assay [8], in [18], in assay [17], in assay [10], in [11] and in assay [12] was “inactive” each time. The Potency entry in [13], in assay [14] and in [15] was “inactive” throughout. The max response in assay [9] was 6.85% (inactive).

As for `C=Cc1cccc(CCl)c1`, the Potency entry in [1], in assay [2], in [4], in assay [5], in assay [6] and in assay [7] was “inactive” in each case. In addition, the Potency entry in assay [8], in [18], in [17], in assay [10], in assay [11] and in assay [12] was “inactive” throughout. Moreover, the Potency entry in [13], in assay [14] and in assay [15] was “inactive” throughout. The max response in assay [9] was 4.68% (inactive).

For `c1ccc2c(c1)cc1ccc3cccc4ccc2c1c34`, the Potency entry in [1], in assay [2], in [19], in assay [4], in assay [5] and in assay [6] was “inactive” throughout. The Potency entry in [7], in [8], in [17], in assay [10], in [11] and in [12] was “inactive” throughout. The Potency result in assay [13] and in assay [15] was “inactive” throughout. Also, the activity change, positive = activation in assay [3] was 61.3% (active). In assay [9], the max response is -10.6% (inactive). In [14], the Potency was 7.05 µM (active).

For the compound `O=S1(=O)OCC2C(CO1)C1(Cl)C(Cl)=C(Cl)C2(Cl)C1(Cl)Cl` (configuration not stated), the Potency entry in assay [1], in [2], in assay [6], in assay [7], in assay [10] and in [11] was “inactive” each time. Moreover, the Potency result in assay [13] and in assay [15] was “inactive” each time. In addition, the Potency in assay [5] was 21.9 µM (active); in assay [8], 49 µM (active); in assay [18] it was 19.5 µM (active); in [9], 21.9 µM (active).

As to `Cc1cccc(Cc2cnc[nH]2)c1C`, the Potency entry in assay [2], in [4], in assay [5], in assay [6], in assay [7] and in assay [8] was “inactive” in each case. Further, the Potency result in assay [18], in [17], in assay [10], in assay [12] and in [15] was “inactive” each time. The max response in assay [9] was -0.68% (inactive).

With `Cc1ccc(C)c2ccccc12`, the Potency entry in [1], in assay [16], in assay [2], in [4], in assay [5] and in assay [6] was “inactive” throughout. In addition, the Potency result in assay [7], in assay [18], in assay [17], in assay [11], in assay [12] and in [13] was “inactive” each time. Moreover, the Potency entry in assay [14] and in assay [15] was “inactive” throughout. For the same compound, the Potency in assay [8] was 38.9 µM (active). The max response in assay [9] is -14.8% (inactive).

With `O=S1OCC2C(CO1)C1(Cl)C(Cl)=C(Cl)C2(Cl)C1(Cl)Cl` (configuration not stated), the Potency was 89.9 µM (active) and 101 µM (active) in assay [1]; 101 µM (active) and 89.7 µM (active) in assay [2]; 54.9 µM (active) in [4]; 21.9 µM (active) and 38.9 µM (active) in [5]; 49 µM (active) and 54.9 µM (active) in assay [8]; 19.5 µM (active) and 38.9 µM (active) in assay [18]. The Potency in assay [17] is 48.9 µM (active); in [9], 21.9 µM (active) and 38.9 µM (active); in assay [10], 55 µM (active) and 54.9 µM (active); in assay [12] it was “inactive and 54.9 µM (active)”; in [13] it was 48.9 µM (active); in [14], 54.9 µM (active). The Potency entry in assay [6], in [7] and in assay [15] was “inactive” throughout.

With `CC(=O)[O-].CC(=O)[O-].O.O.[Zn+2]`, the Potency result in assay [1], in assay [2], in assay [4], in [5], in assay [6] and in [7] was “inactive” each time. For the same compound, the Potency result in assay [8], in [18], in [17], in assay [10], in assay [12] and in assay [13] was “inactive” in each case. Moreover, the Potency entry in assay [14] and in assay [15] was “inactive” in each case. In addition, in assay [9], the max response was -2.4% (inactive).

Consider `CC(=O)[O-].CC(=O)[O-].O.O.O.[Pb+2]`, for which the Potency result in [1], in [16], in assay [2], in [4], in assay [6] and in assay [7] was “inactive” each time. Further, the Potency entry in [8], in [17], in [10], in assay [11], in assay [12] and in assay [13] was “inactive” throughout. The Potency entry in [14] and in assay [15] was “inactive” in each case. Further, the max response in assay [9] is -1.15% (inactive).
